Shown are actives, neighbours in structure and some others; about 0.62% of the full set was active somewhere.
MBNL1 CUG block: qHTS Assay for Inhibitors of MBNL1-poly(CUG) RNA binding; Potency, µM (titrated, usually from 57.5 µM), inactives show at the top dose activity change, negative = inhibition, hits mostly inhibitors; Muscleblind-like protein 1 (Homo sapiens), Q9NR56; AID 2675, 2010; actives 0.036% (n = 280,000); TR-FRET MBNL1-His/biotin-(CUG)12 binding, 665/545 ratio; active = well fitted inhibition curve with a large enough effect in the signal ratio, with a control signal flat, not every such curve was filed as active; inconclusive = small, poorly fitted or top-dose-only effect, or effect the other way, or a change in a side signal; inactive = no such curve, though single readings can be large or run the other way; the % refers to the signal ratio; also: % is scaled to controls: 0 for no effect and ±100 for the full control effect
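Compound titration spanned 92 nM–58 uM against the MBNL1-His/biotin-(CUG)12 complex. After 60 min at room temperature with 5 nM streptavidin-XL665 and 0.055 ng/ul terbium anti-His, ratiometric 665/545 nm emission (Ex 340 nm) normalized to controls.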
gsp antagonist: qHTS for Antagonists of gsp, the Etiologic Mutation Responsible for Fibrous Dysplasia/McCune-Albright Syndrome: qHTS. gsp-mutant cells, cAMP HTRF, 30 min. AID 624288, 2012. actives 0.4% (n = 340,000). Potency, µM (top dose mostly 76.9 µM), inactives show top-dose activity change, negative = inhibition, hits mostly inhibitors; calls by dose curve; cell line not stated here;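 also: intracellular cAMP measured with PDE inhibitor Ro 20-1724 present during compound exposure; % is scaled to controls: 0 for no effect and ±100 for the full control effect; nearly all actives have a fitted effect of over 65% in size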
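HTRF cAMP read-out (cAMP-d2 plus anti-cAMP antibody-K in lysis buffer, 30 min RT). Before lysis, cells are exposed to compounds with […] for 30 min at 37C in DPBS containing Ca/Mg, BSA and Tween 20.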
Chronic BCR inh: qHTS Assay to Find Inhibitors of Chronic Active B-Cell Receptor Signaling; ABC-DLBCL IkBa-CBG/CBR reporter, luminescence ratio, 4 h; Potency, µM (highest dose often 46.1 µM), without a hit: at the highest dose activity change, negative = inhibition, hits mostly inhibitors; actives 0.05% (n = 340,000); AID 493014, 2011; active = well fitted inhibition curve with a large enough effect in the signal ratio, with a control signal flat, not every such curve was filed as active; inconclusive = small, poorly fitted or top-dose-only effect, or effect the other way, or a change in a side signal; the % refers to the signal ratio;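 also: plate controls were basal doxycycline-induced cells for no effect and cells given 10 µM MG132 for full effect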
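TMD8 ABC-DLBCL cells carrying doxycycline-inducible green luciferase fused to IkappaBalpha plus unfused red luciferase were exposed to compounds (up to 46 uM) for 4 hrs at 37C. Activity came from the overlap-corrected green/red luminescence ratio.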
gsp agonist: qHTS for Agonist of gsp, the Etiologic Mutation Responsible for Fibrous Dysplasia/McCune-Albright Syndrome: qHTS. gsp mutant cells, cAMP HTRF, 30 min. Potency, µM (doses to about 76.9 µM), for inactives: top-dose activation (cAMP increase), hits mostly activators. actives 0.13% (n = 340,000); active = well fitted activation curve with a large enough effect; inconclusive = small, poorly fitted or top-dose-only effect, or another doubt; inactive = no such curve, though single readings can be large or run the other way; cell line not stated here;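 also: phosphodiesterase inhibitor Ro 20-1724 added with compounds to block cAMP breakdown; nearly all actives have a fitted effect of over 60% in size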
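Cells stably selected in G418 were plated at 2000/well, grown 16-24 hr, then given compounds in DMSO with the PDE inhibitor […] (300 uM solution added) for 30 min at 37C; cAMP was read by HTRF.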
ASM inhibitor: Inhibitors of Secretory Acid Sphingomyelinase (S-ASM): qHTS | placental ASM, HMU-PC fluorogenic substrate, 60 min | Sphingomyelin phosphodiesterase (Homo sapiens), P17405 | Potency, µM (titrated, usually from 57.5 µM), for the others: at the highest dose activity change, negative = inhibition, hits mostly inhibitors | actives 0.006% (n = 340,000); active = well fitted inhibition curve with a large enough effect; inconclusive = small, poorly fitted or top-dose-only effect; inactive = no such curve, though single readings can be large or run the other way
Target sequence (P17405 47-631 limits assumed): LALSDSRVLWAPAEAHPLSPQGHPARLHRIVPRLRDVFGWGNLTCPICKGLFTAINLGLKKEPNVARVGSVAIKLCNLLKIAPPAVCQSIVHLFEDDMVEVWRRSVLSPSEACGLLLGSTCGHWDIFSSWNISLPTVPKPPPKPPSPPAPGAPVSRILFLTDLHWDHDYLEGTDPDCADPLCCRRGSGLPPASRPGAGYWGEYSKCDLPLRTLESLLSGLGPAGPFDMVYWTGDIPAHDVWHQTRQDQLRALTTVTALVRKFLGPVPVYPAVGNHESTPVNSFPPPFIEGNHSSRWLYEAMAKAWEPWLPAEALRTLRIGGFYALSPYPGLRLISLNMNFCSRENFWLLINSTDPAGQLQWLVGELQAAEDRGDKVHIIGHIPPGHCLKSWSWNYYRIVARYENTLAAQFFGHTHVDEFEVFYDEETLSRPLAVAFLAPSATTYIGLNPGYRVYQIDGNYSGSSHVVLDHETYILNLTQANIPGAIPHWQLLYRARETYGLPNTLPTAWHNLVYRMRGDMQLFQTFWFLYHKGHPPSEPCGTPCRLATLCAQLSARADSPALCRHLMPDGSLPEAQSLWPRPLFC
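Human placenta-derived ASM preincubated with compound 10 min at room temperature, then reacted with 9 uM (final) fluorogenic HMU-PC substrate for 60 min at 37 C. Stop solution raises pH to 10; fluorescence read at Ex 386/Em 447 nm.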
Starred values were filed as active, the others as inactive; u = inconclusive; x = no result shown; [ ] = remark or other dose. Potency is read from the fitted curve at half-maximal effect.

SMILES | MBNL1 CUG block | gsp antagonist | Chronic BCR inh | gsp agonist | ASM inhibitor
N#C/C(=N\Nc1cccc(C(F)(F)F)c1)C(=O)c1csc(-c2cccnc2)n1 | 1.2% | 25.1µM* | u | -10.6% | -27.6%
O=C(C=Cc1ccc2c(c1)OCO2)C1CC1 | x | x | x | 14.8% | x
CCCCN1C(=O)c2ccc(C(=O)Nc3cccc(C)c3C)cc2C1=O | -0.9% | -18.5% | -3.6% | -10.6% | -1.5%
COc1ccc(OCC(=O)NNC(=O)C2CCN(c3ncnc4sc(C)c(C)c34)CC2)cc1 | x | u | u | -24.9% | -2.8%
CC(C)n1ncc2c(C(=O)N3CCN(c4ccccc4)CC3)cc(-c3ccccc3)nc21 | x | -15.2% | -0.2% | 0.3% | -1.6%
Cc1ccc(S(=O)(=O)NN=Cc2ccccc2Cl)cc1 | x | x | x | -27.7% | x
CC(C)CC(=O)n1sc(NC(=O)c2ccccc2)nc1=O | -8.9% | 28.2µM* | u | -43.8% | -0.9%
COc1ccc(Cl)cc1NS(=O)(=O)c1cccc(C(=O)NCCCN2CCOCC2)c1 | x | x | x | -114.0% | x
Cc1ccsc1C(=O)NNC(=O)c1ccc(NS(=O)(=O)c2cccs2)cc1 | x | 11.2µM* | -2.8% | -57.8% | -4.2%
COc1cc(NS(=O)(=O)c2ccc(NC(=O)COc3ccccc3Cl)cc2)nc(OC)n1 | -12.8% | -4.9% | 2.3% | -14.2% | -14.1%
O=[N+]([O-])c1ccc2nc(/C=C/c3ccc(Cl)cc3)[nH]c2c1 | u | 35.5µM* | -2.9% | -17.3% | -4.8%
COc1cccc(C2/C(=C(\O)c3ccc4c(c3)OCCO4)C(=O)C(=O)N2c2nnc(C)s2)c1 (stereo not given) | 22.1% | -9.7% | 12.6% | 8.91µM* | -1.9%
O=[N+]([O-])c1ccccc1Nc1cccc(F)c1 | x | 0.7% | x | 5.3% | -9.6%
O=C1COc2ccc(C(=O)COC(=O)c3ccc([N+](=O)[O-])cc3Cl)cc2N1 | x | -26.0% | u | -6.9% | -21.0%
COc1ccc(N=C(C)C2=C(O)c3ccccc3C2=O)cc1 | u | -55.4% | u | 6.6% | -4.2%
CCCCNc1c(-c2ccc(OC)c(SC(C)CC)c2)nc2cc(C)ccn12 (stereo not given) | x | 39.8µM* | u | u | 91.6%
COc1ccc(-n2c(Cc3cccs3)nnc2SCC(=O)Nc2ccc3c(c2)OCCO3)cc1 | -2.5% | 31.6µM* | u | -27.8% | -8.1%
COc1cc(CNc2ccc(O)cc2)cc(Br)c1OCc1ccccc1F | u | -19.8% | 12.4% | 5.3% | -18.8%
COc1ccc(NC(=S)NCc2ccc(F)cc2)cc1 | 1.2% | -0.5% | -2.4% | -24.7% | 6.4%
O=C1C2CC=CCC2C(=O)N1c1ccc(NCCc2ccc(O)cc2)c([N+](=O)[O-])c1 (stereo not given) | u | 31.6µM* | -18.6% | 9.9%[15.4 µM] | -29.6%
COC(=O)c1c(C)[nH]c(C(=O)C(C)OC(=O)C2CC(=O)N(c3ccc(C)cc3)C2)c1C (stereo not given) | x | 39.8µM* | u | 27.8% | -8.0%
CC(=O)Nc1cc2c3c(c1)CC(=O)N3CCC2 | 5.0% | 50.1µM* | 1.2% | -6.0% | -1.7%
O=C(c1ccc(N2CCN(C(=O)c3cccc(F)c3)CC2)cc1)c1cccc(F)c1 | 9.8% | 31.6µM* | 5.9% | 3.1% | -7.3%
CCN(Cc1ccc2c(c1)OCO2)C(=O)CSc1ncnc2sccc12 | x | 11.4% | -8.4% | 0.4% | -1.3%
CCOC(=O)C1=C(COC(=O)/C=C/c2ccc(OC)cc2OC)NC(=O)NC1C (stereo not given) | x | 16.6% | -6.2% | -8.6% | -2.1%
CCSc1nnc(NC(=O)C(CC)(C(F)(F)F)C(F)(F)F)s1 | -5.2% | u | u | 2.1% | 0.1%

Screening data from PubChem BioAssay.
